Records with an inconclusive call do not appear. Activity calls are given as the source filed them. Calls come from the whole dose curve; as a rule, active = well fitted curve in the direction sought with a large enough effect; inconclusive = small, poorly fitted or top-dose-only effect, or effect the other way, or another doubt; inactive = no such curve, though single readings can be large or run the other way.
assay: Confirmatory redox qHTS assay for identification of artifact compounds.; settings: Amplex Red/HRP redox cycling with DTT, fluorescence; series mostly up to 39 µM
In short: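 Amplex Red (25 uM final) and HRP (250 mU/mL final) in HBSS, compound 15 min, then 250 uM DTT final 30 min, room temperature, dark; fluorescence 525/598 nm, normalized to DMSO and 10 uM DA3003, Hill fitted.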

outcome, inactive:
FC(F)(F)c1ccccc1-c1nc(NCC23CC4CC(CC(C4)C2)C3)c2ccccc2n1
COc1cc2c(NC3CCN(C)CC3)nc(N3CCCN(C)CC3)nc2cc1OCC1CCCNC1 (stereo not given)
CCc1ccc(CN(Cc2ccco2)C(=O)c2ccc(OC)cc2)cc1
O=C(NCCC1=CCCCC1)c1ccc2c(c1)N(Cc1cccc(Cl)c1)C(=O)c1ccccc1S2=O (stereo not given)
COc1ccc(N2CC(NC(=O)c3ccco3)CC2=O)cc1 (stereo not given)
CCOc1ccc(C(=O)c2cn(CC(=O)Nc3cc(OC)ccc3OC)c3cc(OC)c(OC)cc3c2=O)cc1
CCC(C)NC(=O)c1ccc2nc(-c3cccs3)c(-c3cccs3)nc2c1 (stereo not given)
Cc1ccc(CNC(=O)c2c(-c3ccccc3Cl)noc2C)o1
COc1ccccc1NC(=O)CSc1nnc(NC(=O)NC2CCCCC2)s1
CC(N)(C(=O)O)c1ccc(S(=O)(=O)O)cc1 (stereo not given)
OC[C@H]1O[C@@H]2O[C@H]3[C@H](O)[C@@H](O)[C@@H](O[C@H]4[C@H](O)[C@@H](O)[C@@H](O[C@H]5[C@H](O)[C@@H](O)[C@@H](O[C@H]6[C@H](O)[C@@H](O)[C@@H](O[C@H]7[C@H](O)[C@@H](O)[C@@H](O[C@H]1[C@H](O)[C@H]2O)O[C@@H]7CO)O[C@@H]6CO)O[C@@H]5CO)O[C@@H]4CO)O[C@@H]3CO
O=C(NCCSc1c(-c2ccc(Br)cc2)[nH]c2ccccc12)c1ccc(S(=O)(=O)N2CCOCC2)cc1
CN1C(CC(=O)c2ccccc2)CCCC1CC(O)c1ccccc1 (stereo not given)
COc1ccc(S(=O)(=O)N(CCc2ccccc2)CC(=O)Nc2cc(Cl)ccc2C)cc1
O=C(Nc1onc2c1CCCC2)c1ccc(Cl)cc1
CN(C(=O)CSc1nc2ccc(NC(=O)c3cccs3)cc2s1)c1ccccc1
Cc1ccc(-n2ncc(C(=O)N3CCN(c4ccccn4)CC3)c2C2CCN(C(=O)OC(C)(C)C)CC2)cc1C
COc1ccc(N2C(=O)c3ccccc3C2=O)cc1
COc1ccc(CCNC(=O)c2cc3c(-c4ccc(OC)c(OC)c4)nn(C)c3s2)cc1OC
COc1ccc(C(=O)O)cc1Nc1nc2ccc(C)cc2n2cnnc12
O=C(CN1C(=O)CCn2nc(-c3ccccc3)cc21)NCc1ccc(F)cc1
Cc1nc(S(=O)(=O)N2CCN(c3ccccc3F)CC2)cn1C
O=C1CCc2cc(S(=O)(=O)Nc3cccc(F)c3)ccc2N1
COc1ccc(OC)c(NC(=O)Cn2c(=O)n(CC3CCCO3)c(=O)c3cc(OC)c(OC)cc32)c1 (stereo not given)
COc1cc(O)c(C(CC(=O)N2CCCCC2)c2ccc(C)cc2)c(OC)c1 (stereo not given)
COc1cc2c3cc1OCc1c(O)c(OC)cc4c1C(Cc1ccc(cc1)Oc1cc(ccc1O)CC3N(C)CC2)N(C)CC4 (stereo not given)
COc1cccc(CNC(=O)C2Cc3cc(S(=O)(=O)N4CCCCCC4)ccc3N2C(C)=O)c1 (stereo not given)
COc1cccc(-c2nc3cc(NC(=O)c4cccnc4)ccc3o2)c1
COc1cc2c(NC3CCN(C(C)C)CC3)nc(N3CCCN(c4ccccc4)CC3)nc2cc1OCCCN1CCCCC1
CC(O)COCC1OC2OC3C(COCC(C)O)OC(OC4C(COCC(C)O)OC(OC5C(COCC(C)O)OC(OC6C(COCC(C)O)OC(OC7C(COCC(C)O)OC(OC8C(COCC(C)O)OC(OC1C(OCC(C)O)C2OCC(C)O)C(OCC(C)O)C8OCC(C)O)C(OCC(C)O)C7OCC(C)O)C(OCC(C)O)C6OCC(C)O)C(OCC(C)O)C5OCC(C)O)C(OCC(C)O)C4OCC(C)O)C(OCC(C)O)C3OCC(C)O (stereo not given)
O=c1c2ccccc2sn1-c1cc(S(=O)(=O)N2CCOCC2)ccc1N1CCCCC1
Cc1nc(-c2ccccc2C(C)C)nc(NCc2ccc(-c3cccnc3)cc2)c1C
CNC(=O)c1ccc(Nc2nnc(-c3ccc(C)c(S(=O)(=O)N4CCOCC4)c3)c3ccccc23)cc1
CC1(C)CC(=O)c2cc(C(=O)NCCc3ccccc3)c(=O)[nH]c2C1
Cc1ccc(NC(=O)c2ccc3c(c2)NC(=O)c2ccccc2S3)cc1
Oc1ccc(CNc2cccc(F)c2F)c2cccnc12
O=C(NNCNNC(=O)c1ccncc1)c1ccncc1
CC(C)c1nn2c(=O)cc(COC(=O)c3cccc(NC(=O)COc4ccc(F)cc4)c3)nc2s1
COc1ccc(C2C(C(=O)Nc3ccccc3)=C(C)Nc3c(C(=O)Nc4ccccc4)cnn32)cc1 (stereo not given)
Cc1cc2c(s1)c1cnn(Cc3cc(F)c(Cl)cc3Cl)c(=O)c1n2C
